This is an account of results in PubChem BioAssay (NCATS).

A short description of test [1]: qHTS assay to identify inhibitors of the type 1 interferon - major histocompatibility complex class I in skeletal muscle: Counter screen cell viability and HiBit confirmation (AID 1347412). Also: potency is read from the fitted curve at half-maximal effect. As to activity change, negative = inhibition: % is scaled to controls: 0 for no effect and ±100 for the full control effect. As to all read-outs here: nearly all actives have a fitted effect of over 60% in size. Conditions: iHSKM muscle cells + IFN-b, HiBiT or CellTiter-Glo, 24 h; for activity change, negative = inhibition: at 45.9 µM (top of the series). The gist of the method:
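CRISPR HLA-B*08:01-HiBit immortalized human myoblasts (C25cl48) stimulated with 4 ng/ml IFN-beta and compounds (12-point 1:3, top 46 uM final) for 24 h at 37 C. Duplicate plates read by HiBit lytic luminescence or CellTiter Glo ATP.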
On the technique in general: Quantitative high-throughput screening tests each substance at several concentrations.

Test [2] in a line: Drug repurposing screens with cells derived from glioblastoma tumor samples (AID 1345199). Also: nearly all actives have a fitted effect of over 40% in size. Also: potency is read from the fitted curve at half-maximal effect. As to activity, negative = cell killing: % is scaled to controls: 0 for no effect and ±100 for the full control effect. As to conditions: GBM patient neurospheres viability, ATP luminescence, 48 h. The essentials:
(§1)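 Primary testing used CD133+ neurospheres from four GBM patients, seven concentrations, 48 h exposure and ATP-based viability; confirmation added three slower-growing patient lines.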

The test system of another test is astro. The test is described as above. As to conditions: viability, ATP luminescence, 48 h; series mostly up to 45.9 µM. The essentials:
as §1

For the next test, the system named is Tov-21-G. Nature of the test: Primary qHTS to identify gynecologic anti-cancer compounds using libraries of approved drugs and bioactive compounds (AID 1345084). Also: nearly all actives have a fitted effect of over 55% in size. Also: potency is read from the fitted curve at half-maximal effect. As to conditions: Gynecologic cancer cell panel viability, ATPlite luminescence, 48 h; series mostly up to 57.5 µM. The gist of the method:
(§2)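 Five-concentration response, 48 h; readout is ATP-driven luciferase luminescence.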

The test system of a further test is Tov112D. Described as above. Conditions: Gynecologic cancer cell panel viability, ATPlite luminescence, 48 h; series mostly up to 57.5 µM. The gist of the method:
as §2
On the technique in general: In ATP-based viability assays light output follows the ATP content of the culture.

Test [3] in a line: qHTS assay for small molecule activators of the human pregnane X receptor (PXR) signaling pathway (AID 720659; call rule not given here; also: 0% is about no effect). Conditions: DPX-2 HepG2 CYP3A4-luciferase, 24 h; series mostly up to 92.3 µM.
Setting [4] is: at 45.9 µM (top of the series), tumour line B.
The mark [5] stands for this setting: at 45.9 µM (top of the series), tumour line D.
[6] abbreviates: at 46.1 µM (top of the series), tumour line C.
Where [7] appears, read: at 20 µM (top of the series), tumour line C.

Each structure is given as a SMILES string. Several values for one entry are separate records, joined by “and”; a condition that tells them apart may be missing. Equal entries are not always repeated. Unmarked numbers belong to inactive results. Results filed as inconclusive are left out. Some compounds were tested as several samples or in several runs, with calls that do not always agree. Activity calls are given as the source filed them. Unless noted, calls follow the shape of the dose curve; as a rule, active = well fitted curve in the direction sought with a large enough effect; inconclusive = small, poorly fitted or top-dose-only effect, or another doubt; inactive = no such curve, though single readings can be large; an effect the other way counts as inactive or inconclusive.

Turning to `COc1cc2nc(N3CCCN(C)CC3)nc(NC3CCN(Cc4ccccc4)CC3)c2cc1OC`, the Potency in test [1] (Viability) was 22.2 µM (active).

Turning to `CC(C)NCC(O)c1ccc(NS(C)(=O)=O)cc1` (centres undefined), the activity, negative = cell killing is -3.14% and -4.61% in test [2] (setting [4]); -13.7% and -17.7% in test [2] (setting [5]); -32.2% in test [2] (at 46 µM (top of the series), tumour line A); -4.94% and -17% in test [2] (setting [6]). In addition, the Potency result with astro is “inactive”.

In the case of `CCCCOc1ccc(CC(=O)NO)cc1`, the activity, negative = cell killing in test [2] (setting [7]) is 38.6%; in test [2] (at 21.2 µM (top of the series), tumour line B), -16.2%; in test [2] (at 21.2 µM (top of the series), tumour line D), -14.5%. For the same compound, in test [2] (tumour line A), the Potency is 11.2 µM (active). For the same compound, the Potency entry in the test on astro was “inactive”.

In the case of `CCCCc1oc2ccc(NS(C)(=O)=O)cc2c1C(=O)c1ccc(OCCCN(CCCC)CCCC)cc1`, the Potency with astro is 20 µM (active). The activity change, negative = inhibition in test [1] (HiBiT) is -10.2%.

With `CNC(=O)c1cc(Oc2ccc(NC(=O)Nc3ccc(Cl)c(C(F)(F)F)c3)cc2)ccn1`, the Potency result in the test on Tov-21-G and with Tov112D was “inactive” in each case. In addition, the Potency in the test with astro was 11.2 µM (active). Further, the activity change, negative = inhibition in test [1] (Viability) was -24%.

For `COC(=O)Nc1nc2ccc(C(=O)c3ccccc3)cc2[nH]1`, the Potency in the test on Tov112D is 1.58 µM (active); in test [2] (tumour line A), 0.158 µM (active). The activity, negative = cell killing in test [2] (setting [7]) is -22.4%. Moreover, the activity change, negative = inhibition in test [1] (Viability) is -33.9%.

Regarding `CN(C)c1ccc(C(=C2C=CC(=[N+](C)C)C=C2)c2ccc(N(C)C)cc2)cc1`, the Potency with Tov-21-G was 1.78 µM (active); with Tov112D it was 2 µM (active); with astro, 2.51 µM (active); in test [1] (HiBiT) it was 9.91 µM (active); in test [1] (Viability) it was 9.91 µM (active). The result in test [3] was inactive.

Regarding `CCN(CC)CC#CCOC(=O)C(O)(c1ccccc1)C1CCCCC1` (centres undefined), the activity, negative = cell killing in test [2] (setting [4]) is -22.3%. The values for the Potency in test [2] (tumour line A) and in test [2] (tumour line C) were 10 µM (active) and 20.6 µM (active), respectively. In addition, the Potency entry in the test on astro was “inactive”.

On to `CC(=O)[C@H]1CC[C@H]2[C@@H]3CCC4=CC(=O)CC[C@]4(C)[C@H]3CC[C@]12C`, for which the activity, negative = cell killing in test [2] (setting [4]) is -26.3%. The Potency in test [2] (tumour line D) is 12.6 µM (active).

Take `COc1cc2ncnc(Nc3cccc(Cl)c3)c2cc1OC`: the Potency entry with Tov-21-G and with Tov112D was “inactive” in each case. For the same compound, in test [1] (Viability), the activity change, negative = inhibition is -9.03%.

On to `Nc1nc(=S)c2[nH]cnc2[nH]1`, for which the Potency in the test on Tov-21-G was 3.55 µM (active); with Tov112D it was 1.41 µM (active). In the test with astro, the Potency result is “inactive”.

For `NC1(c2ccc(-c3nc4ccn5c(=O)[nH]nc5c4cc3-c3ccccc3)cc2)CCC1`, in the test on Tov112D, the Potency result is “inactive”.

Turning to `CC(C)(C)C(=O)OCOP(=O)(COCCn1cnc2c(N)ncnc21)OCOC(=O)C(C)(C)C`, in test [2] (setting [6]), the activity, negative = cell killing was -7.63%. Further, the Potency result with astro was “inactive”.

As to `O[C@@H](CNC[C@H](O)[C@H]1CCc2cc(F)ccc2O1)[C@@H]1CCc2cc(F)ccc2O1`, the activity change, negative = inhibition is 26% in test [1] (HiBiT) and -9.67% in test [1] (Viability).

Consider `CC(C)(C#N)c1cc(Cn2cncn2)cc(C(C)(C)C#N)c1`, for which the Potency entry in the test on Tov-21-G and in the test on astro was “inactive” throughout. Also, the results for the activity, negative = cell killing in test [2] (setting [4]), in test [2] (setting [5]) and in test [2] (setting [6]) were -13.4%, -8.79% and -3.92%, respectively.

As to `Nc1nc(F)nc2c1ncn2[C@@H]1O[C@H](CO)[C@@H](O)[C@@H]1O`, the Potency is 17.8 µM (active) with Tov112D, 10 µM (active) in test [2] (tumour line A) and 20 µM (active) in test [2] (tumour line D). In addition, the activity, negative = cell killing is -27.2% in test [2] (setting [4]); -19% and -29.8% in test [2] (setting [6]).

In the case of `N=C(N)c1ccc(OCCCCCOc2ccc(C(=N)N)cc2)cc1`, the Potency result in the test on Tov-21-G and in the test with Tov112D was “inactive” throughout. In test [3], the result was inactive.

For `CCCCCCNC(=O)n1cc(F)c(=O)[nH]c1=O`, the Potency entry with Tov112D is “inactive”. The activity, negative = cell killing in test [2] (setting [6]) is -20.6%.
